PubChem BioAssay (NCATS)
Results filed as inconclusive are left out. Unmarked numbers belong to inactive results. The source made the active and inactive calls. Calls follow the shape of the full dose curve.

test: Cell Viability - MRC5 (AID 434); conditions: MRC5 lung fibroblast viability, qHTS;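 also: potency reflects cytotoxicity seen as loss of intracellular ATP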
Text: NIH Chemical Genomics Center [NCGC]
NIH Molecular Libraries Screening Centers Network [MLSCN]
National Institutes of Environmental Health Sciences [NIEHS]
National Toxicology Program [NTP]
We have developed a 1536-well cell-based assay for quantitative high throughput screening (qHTS) against a number of cell lines to determine in vitro cytotoxicity of small molecules. This particular assay uses the MRC5 cell line which is derived from normal human lung fibroblasts.
NCGC Assay Protocol Summary:
The CellTiter-Glo luminescent cell viability assay (Promega) is a homogeneous method to measure the number of viable cells in culture. The end point readout of this assay is based on quantitation of intracellular ATP, an indicator of metabolic activity, using the luciferase reaction. Luciferase catalyzes the oxidation of beetle Luciferin to oxyluciferin and light in the presence of ATP. The luminescent signal is proportional to amount of ATP present.
Using the CellTiter-Glo luminescent cell viability assay, the amount of cellular ATP was measured in the MRC5 cell line with complete culture medium following compound treatment for 40 hours. The assay was performed in opaque white Kalypsys 1536-well plates. In the screen, tamoxifen and doxorubicin were used as positive controls. Library compounds were measured for their ability to cause acute toxicity in the cell line, as reflected by a decrease in intracellular ATP levels, in a concentration-dependent manner. Data were normalized to the controls for basal activity (DMSO only) and 100% inhibition (100 uM tamoxifen). AC50 values were determined from concentration-response data modeled with the standard Hill equation.
qHTS protocol for CellTiter Glo MRC5 cellular assay
[Step] [Parameter] [Value] [Description]
1. Reagent; 5 uL; 1500 MRC5 cells/well
2. Time; 5 hr; 37 °C incubation
4. Controls; 23 nL; Tamoxifen 0.34 uM to 100 uM & Doxorubicin 0.02 nM to 100 uM
5. Time; 40 hr; 37 °C incubation
6. Reagent; 5 uL; CellTiter Glo reagent
7. Time; 20 min; Room Temperature
8. Detection; Luminescence; Viewlux plate reader
Keywords: cell viability, cytotoxicity, MRC5 cell line, luminescence, NTPHTS, NTPHTS_NCGC, NIEHS, EPA, DSSTox, MLSMR, MLSCN, NIH Roadmap, qHTS, NCGC
Potency is read from the fitted curve at half-maximal effect.

SMILES | Potency
O=[N+]([O-])c1cccc(Cl)c1Cl | > 92 µM
Cc1ccc(N)c([N+](=O)[O-])c1 | > 92 µM
O=C(O)CC(C(=O)O)C(CC(=O)O)C(=O)O (stereo not given) | > 92 µM
C=CCc1ccc(OC)c(OC)c1 | > 92 µM
S=C1NC=NC2N=CNC12 (stereo not given) | > 92 µM
Cc1ccccc1C | > 92 µM
CC1=CC(C)(C)Nc2ccccc21 | > 92 µM
CCC(C)c1ccccc1O (stereo not given) | > 92 µM
OCCNCCO | > 92 µM
O=C1CCc2ccccc2O1 | > 92 µM
O=C(O)c1ccccc1C(c1ccc(O)cc1)c1ccc(O)cc1 | > 92 µM
C=Cc1ccccc1Cl | > 92 µM
COC(=O)c1ccc(C)cc1 | > 92 µM
c1ccc2c(c1)c1cccc3ccc4cccc2c4c31 | > 92 µM
Clc1cc(Cl)c(Cl)cc1Cl | > 92 µM
c1ccccc1 | > 92 µM
CCCCC(CC)CN (stereo not given) | > 92 µM
O=C(O)c1ccc(O)cc1O | > 92 µM
CCCCCCCCCCCCCCC1CO1 (stereo not given) | > 92 µM
Cc1ccc([N+](=O)[O-])c(C)c1 | > 92 µM

SMILES | Potency
CCO[Si](CCCN)(OCC)OCC | > 92 µM
COc1ccc2nc(N)sc2c1 | > 92 µM
COC(=O)CCCCC(=O)OC | > 92 µM
CN(C)C=O | > 92 µM
CCCCCCCCO | > 92 µM
CCC(O)OC(O)CC (stereo not given) | > 92 µM
C=CC(=O)OCCOCCOCCOCCOC(=O)C=C | 41.6 µM (active)
C[C@H](CCC(=O)O)[C@H]1CC[C@H]2[C@@H]3CC[C@@H]4C[C@H](O)CC[C@]4(C)[C@H]3CC[C@]12C | > 92 µM
O=C1c2ccccc2C(=O)C1c1ccc2ccccc2n1 | 30.1 µM (active)
Nc1ccc(S(=O)(=O)O)cc1 | > 92 µM
CC1=C2[C@H](/C=C(\C)C(=O)O)CC[C@@H](C)[C@H]2CC1 | > 92 µM
O=S(=O)(O)c1ccccc1 | > 92 µM
Cc1cccc([N+](=O)[O-])c1C | > 92 µM
c1ccc2scnc2c1 | > 92 µM
CC12CCC(CC1=O)C2(C)C (stereo not given) | > 92 µM
C/C=C\c1ccc(OC)cc1 | > 92 µM
c1ccc2c(c1)[nH]c1ccccc12 | > 92 µM
Cc1c(N=C=O)cccc1N=C=O | > 92 µM
CCCCOCCO | > 92 µM
COCC(=O)O | > 92 µM
